Laboratory results as given in the supplement of paper PMC3724861.
This excerpt belongs to a sample that is enriched for hits. The true hit rate is not given.

system: T1, Caupolican (Caup) homeodomain DNA-binding domain; experiment: PBM E-score (8-mer, recovered from the published 9-mer minima) (E-score (dimensionless, -0.5 to 0.5)); Drosophila protein; higher = stronger relative binding preference, active = 0.31 or more
T1 sequence: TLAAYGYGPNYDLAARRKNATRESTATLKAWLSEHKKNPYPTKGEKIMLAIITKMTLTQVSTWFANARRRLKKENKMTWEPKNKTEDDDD
Experimental: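 Protein binding microarray (PBM): in vitro transcribed/translated Caupolican (Caup) homeodomain DNA-binding domain (residues 214-303) applied at 100 nM to a universal 8-mer PBM array (Agilent AMADID 015681). The 8-mer enrichment score (E-score, range -0.5 to 0.5) was computed, and each 9-mer score is the minimum E-score of its two constituent 8-mers. The E-score is the same for a 9-mer and its reverse complement; 0.31 is the stated binding threshold.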

Sequence	PBM E-score
ACGTACAT	0.337 (active)
ATGTACAA	0.453 (active)
CCAAACGG	-0.223 (inactive)
GACACGTC	0.225 (inactive)
AATTAGAG	0.00042 (inactive)
CTACAAGA	0.263 (inactive)
CAGACGCC	-0.147 (inactive)
CAAGCTGG	-0.105 (inactive)
GGACTCCA	-0.13 (inactive)
ATGTACCC	0.263 (inactive)
ATCATGCA	0.103 (inactive)
CAAGTTAA	0.137 (inactive)
ATCACATG	0.286 (inactive)
AACGTGTA	0.371 (active)
GAACATAC	0.331 (active)
CTTGAACC	0.00592 (inactive)
CGACATCC	0.134 (inactive)
GTCAACGA	0.118 (inactive)
AATCACTG	0.0918 (inactive)
AACGGGTA	0.0722 (inactive)
GCCGTGTA	0.341 (active)
CATGTCTA	0.359 (active)
CGCACAAC	0.0805 (inactive)
CTGACACA	0.2 (inactive)

Sequence	PBM E-score
TATAACAA	0.306 (inactive)
CGATGTTC	0.249 (inactive)
TCCATGCA	-0.0253 (inactive)
ATTACAAA	0.259 (inactive)
CACAACAC	0.265 (inactive)
ACAGGCGC	-0.0681 (inactive)
ATATGTGC	0.118 (inactive)
AAAACAGT	0.11 (inactive)
GGGATTCA	-0.0518 (inactive)
GCAGTGAC	-0.0444 (inactive)
ATCTGATG	0.072 (inactive)
CTGACATC	0.28 (inactive)
TACGTGGA	-0.086 (inactive)
AGACCCGA	-0.108 (inactive)
AAATTACG	0.0367 (inactive)
AAGCATGC	0.122 (inactive)
TAGTACAA	0.38 (active)
ATTAACAG	0.146 (inactive)
ACAGAAGA	0.101 (inactive)
TGATGACA	0.279 (inactive)
GATTTGCA	0.0416 (inactive)
ATCATAAT	0.167 (inactive)
GCCATGCA	-0.0297 (inactive)
ATCTACAC	0.227 (inactive)

Sequence	PBM E-score
ACACGGAT	0.339 (active)
ACTTGTCA	≥ 0.378 (active)
ACAGTACA	0.331 (active)
AGCGTCGA	0.017 (inactive)
CTTGTAAC	0.424 (active)
GTTTGTTA	0.225 (inactive)
GAGTGTAC	0.121 (inactive)
ACGCGACT	0.0019 (inactive)
CGTAGTTA	0.157 (inactive)
AACATGGG	0.351 (active)
AAGGTGGA	-0.0864 (inactive)
CTTGTCCA	0.287 (inactive)
CAACACGA	0.267 (inactive)
CGTCTATC	0.0194 (inactive)
TAGTTTAA	0.218 (inactive)
ATGTCAAT	0.359 (active)
GTACAACA	0.429 (active)
AGCGTCCA	-0.0936 (inactive)
GGATGCTA	-0.0509 (inactive)
AGGTACTG	0.0558 (inactive)
AAGCATAA	0.0796 (inactive)
GAACAACA	0.292 (inactive)
ATGTTGTG	0.282 (inactive)
ATAACAAG	≥ 0.373 (active)

Sequence	PBM E-score
ACATGTCT	0.417 (active)
AACTGGCC	-0.147 (inactive)
CACATAAC	0.223 (inactive)
AAATGCAA	0.0939 (inactive)
AACACCTA	0.183 (inactive)
ATGTACAG	0.343 (active)
CCGTGTCC	0.218 (inactive)
ACATGATC	0.357 (active)
AACGGGCC	-0.162 (inactive)
GTAACAAA	0.217 (inactive)
AGTACATA	0.381 (active)
CATGTAAG	0.395 (active)
AGTATCTG	0.00127 (inactive)
AATTACGT	0.122 (inactive)
AAATATGT	0.335 (active)
GTACCGTA	0.0122 (inactive)
ACAAACCT	0.0926 (inactive)
CCACTCGG	-0.158 (inactive)
ACTACATA	0.35 (active)
TACATTCA	0.232 (inactive)
AGAGTCGG	-0.0944 (inactive)
AGGGTTGG	-0.0294 (inactive)
GTGTGTAA	0.275 (inactive)
AGCACATC	0.0585 (inactive)

Sequence	PBM E-score
CCACTAGG	-0.169 (inactive)
TCCGCAAA	-0.0879 (inactive)
ATTACATA	≥ 0.385 (active)
ACGTAACG	0.0522 (inactive)
GTCGCGAA	0.00326 (inactive)
GCGACCGC	-0.261 (inactive)
AGTAAGTG	0.00023 (inactive)
CCCTTTCA	-0.126 (inactive)
ACATAATA	0.323 (active)
CGGTTCAA	-0.15 (inactive)
AGAACAGA	0.16 (inactive)
CTCATGCA	0.042 (inactive)
AGCGGCGG	-0.225 (inactive)
GTACAGAA	0.136 (inactive)
ATGTAGGC	0.12 (inactive)
ATAACACG	≥ 0.334 (active)
CCACAGAA	-0.00495 (inactive)
CAGGGGTA	-0.133 (inactive)
CACAAGGA	0.109 (inactive)
CACATCAA	0.0655 (inactive)
CGGTCTTA	-0.00157 (inactive)
CTAACAAC	0.278 (inactive)
AGGTATAA	0.0486 (inactive)
CAAATGTC	0.141 (inactive)

Sequence	PBM E-score
ACATAATC	0.202 (inactive)
AGGTACTC	0.085 (inactive)
GCATTTAA	0.11 (inactive)
AATCGTGA	0.102 (inactive)
ATGTTTCC	0.236 (inactive)
GACGCGTC	-0.0916 (inactive)
GATTGTCA	0.13 (inactive)
GCCTTGTA	0.321 (active)
AACAACCT	0.243 (inactive)
CTGGTAAG	-0.00689 (inactive)
CATGACGC	0.032 (inactive)
ACATGAGA	0.344 (active)
CGGTGTGA	0.0901 (inactive)
AGCCAGGG	-0.276 (inactive)
ACTACAAA	0.256 (inactive)
CCATGGCA	-0.0986 (inactive)
GAGTTTAC	-0.00241 (inactive)
GTGTACGA	0.226 (inactive)
CTGAGCGC	-0.211 (inactive)
ACTAGAAG	0.00911 (inactive)
GACAACAA	0.342 (active)
ACTTACAT	0.339 (active)
CACAAGTG	0.111 (inactive)
ACCTGTTA	0.222 (inactive)

Sequence	PBM E-score
AAACGTGT	0.31 (active)
CACAAGAA	0.0855 (inactive)
ACTGTAAG	0.147 (inactive)
ACAAGTGG	0.205 (inactive)
CGTGAACC	-0.0185 (inactive)
AAACACAA	0.27 (inactive)
TTGTTAAA	0.23 (inactive)
TACAACAA	0.387 (active)
CTTGGATC	0.0244 (inactive)
CCCGTGTA	0.25 (inactive)
GTGTAACA	0.397 (active)
GCCACCAC	-0.199 (inactive)
GAACATCA	0.259 (inactive)
ATAGGCCC	-0.176 (inactive)
TATGTTGA	0.288 (inactive)
TATTGACA	0.322 (active)
AACTGTAA	0.197 (inactive)
ACATAACC	0.22 (inactive)
CCAAGATA	0.106 (inactive)
AGATGTTA	0.286 (inactive)
GATCAGGC	-0.0491 (inactive)
GAGTAACC	-0.034 (inactive)
CAACAACC	0.238 (inactive)
AGCCGAAT	-0.0412 (inactive)

Sequence	PBM E-score
ACAAAGGA	0.131 (inactive)
GCCCCGGC	-0.316 (inactive)
CATGAACG	0.0839 (inactive)
GAACATAA	0.282 (inactive)
AATAGAGA	0.041 (inactive)
ATTGTTCC	0.112 (inactive)
CATACAAG	0.3 (inactive)
ACGCTGTC	0.0456 (inactive)
CACATACA	0.232 (inactive)
GACATCGA	0.24 (inactive)
AAGAACAT	0.357 (active)
GGCATGTA	0.378 (active)
ACGCTGAG	-0.175 (inactive)
CGAGAAGC	-0.0725 (inactive)
ACACAATG	0.273 (inactive)
CGACGGAC	0.00364 (inactive)
AATGTATC	0.314 (active)
AGGTCTCA	-0.08 (inactive)
ACTACATC	0.33 (active)
ATGTACCA	0.36 (active)
CGACATGC	0.386 (active)
AATGTTTC	0.143 (inactive)
GCAGGTTA	-0.0457 (inactive)
CTGTAATC	0.162 (inactive)

Sequence	PBM E-score
CGCTAATC	-0.0282 (inactive)
AAGGTTAG	-0.0357 (inactive)
ACTAGAGC	-0.0268 (inactive)
TCTTGCAA	0.0461 (inactive)
ATAGACAC	0.259 (inactive)
ATGTTCGG	0.244 (inactive)
AGATTAGG	0.00061 (inactive)
CTGTAGTA	0.348 (active)
AAGTACTA	0.197 (inactive)
ACCTGTAT	0.222 (inactive)
GAATGACA	0.259 (inactive)
CTAGCGAG	-0.138 (inactive)
ATGTCGAC	0.326 (active)
ATTCGTGA	0.114 (inactive)
AACATACT	0.31 (active)
TTGTCAAA	0.316 (active)
GATGTAAC	0.306 (inactive)
AGCGTACC	-0.17 (inactive)
CAGCCCGA	-0.199 (inactive)
AAGTTGAC	0.0758 (inactive)
AAAGAAGT	0.0392 (inactive)
CAACAAAG	0.159 (inactive)
GACTATGA	0.0441 (inactive)
CATTTCAA	0.154 (inactive)

Sequence	PBM E-score
AGTTGGGC	-0.15 (inactive)
AGACCCAA	-0.131 (inactive)
CTAACATA	0.28 (inactive)
ATGTTAAA	0.353 (active)
AATTCAAG	0.118 (inactive)
ACCCAAGC	-0.122 (inactive)
GTTAGTAA	0.177 (inactive)
ATTTCTCA	0.0413 (inactive)
AGACGCGC	-0.0474 (inactive)
GTTGTCTA	0.321 (active)
ACAAGCAT	0.377 (active)
ACGAAGTA	0.0633 (inactive)
CGCTGAAG	-0.19 (inactive)
GAGATAGC	-0.0575 (inactive)
CCGAGTAG	-0.0123 (inactive)
AATGCACT	0.108 (inactive)
